In all, about 650,000 compounds went through this assay and about 5,900 (0.91%) were called active. Only a selection was taken, and actives are over-represented in it overall. Unmarked numbers belong to inactive results. Rule as the data show it: active = inhibition above about 50%; inactive = the rest.
These molecules were tested against Microphthalmia-associated transcription factor (Homo sapiens) (UniProt O75030) (assay: MITF inhibitors, primary screen, biochemical, AlphaScreen, human (AID 1259374;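 also: 0% = vehicle wells with protein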)). Details: AlphaScreen MITF homodimerization, bead proximity signal; at 2.6 µM; hits give high values.
Chain of Microphthalmia-associated transcription factor (Homo sapiens) (O75030 whole entry, looked up): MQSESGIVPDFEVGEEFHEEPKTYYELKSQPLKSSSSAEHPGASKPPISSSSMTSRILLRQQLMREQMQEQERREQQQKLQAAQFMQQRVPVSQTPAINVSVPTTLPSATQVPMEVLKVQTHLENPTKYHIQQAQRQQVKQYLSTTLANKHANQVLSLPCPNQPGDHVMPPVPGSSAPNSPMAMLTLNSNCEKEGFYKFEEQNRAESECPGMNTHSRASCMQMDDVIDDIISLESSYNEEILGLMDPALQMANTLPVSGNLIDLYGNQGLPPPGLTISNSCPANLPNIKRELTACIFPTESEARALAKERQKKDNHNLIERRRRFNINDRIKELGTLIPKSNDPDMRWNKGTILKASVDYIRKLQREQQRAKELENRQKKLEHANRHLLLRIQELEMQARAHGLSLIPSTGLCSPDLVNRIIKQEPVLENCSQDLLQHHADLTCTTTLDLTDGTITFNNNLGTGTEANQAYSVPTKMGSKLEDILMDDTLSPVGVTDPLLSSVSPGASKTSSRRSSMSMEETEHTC
For `CCCS(=O)(=O)N1CCN(Cc2ccc(OC)c(OCc3ccccc3)c2)CC1`, the inhibition was 52.7% (active).
For `O=C(c1ccccc1F)N1CCN(C2CCCC2)CC1`, the inhibition was 29.8%.
In the case of `CCOC(=O)N/N=C/c1ccc(OS(=O)(=O)c2ccc(C)cc2)c(OC)c1`, the inhibition is reported as 2.78%.
Molecule `CCOC(=O)C1CCN(Cc2ccccc2F)CC1` has an inhibition of 26.1%.
With `Cc1nccn1CCNC(=O)Cn1nnnc1CN1CCCCCC1` the inhibition was 0.85%.
With `CC1C2Oc3ccccc3C1Oc1ccccc12` (configuration not stated) the inhibition was 4.85%.
For `c1ccc(CNc2cc(N3CCc4ccccc4C3)ncn2)cc1`, the inhibition was -8.87%.
Molecule `O=C1Nc2cc(C(=O)O)ccc2S/C1=C/c1ccccc1Cl` has an inhibition of 2.94%.
In the case of `COc1ccc(CN2CCCC(C(=O)N3CCCCC3)C2)cc1` (configuration not stated), the inhibition is reported as 57.8% (active).
Molecule `COc1cccc(CN2CCOCC2)c1OC` has an inhibition of -5.85%.
With `CCC(C)Oc1cccc(OCCN2CCN(C)CC2)c1` (configuration not stated) the inhibition was -22.9%.
Work on `NC(=O)N/N=C1\CCCCC1c1ccccc1` (configuration not stated) yielded an inhibition of -1.85%.
`CC(=O)Oc1ccccc1C(=O)Nc1ccc(Cl)c(Cl)c1` gave an inhibition of 0.46%.
In the case of `CCOc1cccc(/C=N/NC(=O)COc2cccc(C)c2C)c1O`, the inhibition is reported as 2.99%.
With `O=C(N/N=C/c1ccncc1)c1cnn(-c2ccccc2)c1C(F)(F)F` the inhibition was -19.6%.
`N#Cc1nc(COc2cccc(Cl)c2)oc1NCCCn1ccnc1` was tested, and the inhibition was 62.2% (active).
For `Cn1c(=O)n(Cc2cc3c(cc2Cl)OCO3)c2cccnc21`, the inhibition was 13.7%.
With `COc1cc(/C=C(/C#N)C(N)=S)c(Br)cc1O` the inhibition was 24.1%.
For `COc1cc(/C=C2/SC(=S)N(C(CCSC)C(=O)O)C2=O)ccc1O` (configuration not stated), the inhibition was 15.5%.
`Clc1ccc(Cl)c(N2Cc3cc4c(cc3C2)CN(c2cc(Cl)ccc2Cl)C4)c1` gave an inhibition of 4.43%.
With `Cc1cc(NC(=O)/C=C/C(=O)N(CC(=O)NC2CCCC2)c2ccc(F)cc2)no1` the inhibition was 75% (active).
`O=C(NCc1ccccc1)NC(=O)c1cccnc1` was tested, and the inhibition was 22.7%.
`O=C1CCCN1CCCNc1ccnc(Nc2nccc3ccccc23)n1` showed an inhibition of -1.07%.
For `N#CC1=C(SCC(=O)Nc2cccc(F)c2)NC(=O)CC1c1ccccc1F` (configuration not stated), the inhibition was 3.64%.
In the case of `CC(=O)c1ccc(NC(=O)C(C)NCc2ccc(C)cc2)cc1` (configuration not stated), the inhibition is reported as 76% (active).
`COc1ccc(CN2CCN(CCCc3ccccc3)C(CCO)C2)cc1O` (configuration not stated) gave an inhibition of 7.3%.
`CCc1ccc(NC(=O)C(=O)NCCCN2CCOCC2)cc1` gave an inhibition of 12.7%.
For `O=C(CSc1nc(Nc2ccc(F)cc2)c2ccccc2n1)c1ccc(Cl)cc1`, the inhibition was 10.1%.
Molecule `C/C(=N\c1ccccn1)c1c(O)c2ccccc2oc1=O` has an inhibition of 5.79%.
Molecule `O=C(CN(Cc1ccccc1)S(=O)(=O)c1ccc(F)cc1)NCCc1ccccc1` has an inhibition of -7.64%.
Molecule `CN(c1ccccc1)C(C(=O)Nc1ccc2c(c1)OCCO2)c1ccccc1` (configuration not stated) has an inhibition of 17.5%.
For `O=C(CC1CCCCC1)NCc1ccc(F)cc1`, the inhibition was -4.27%.
`Cc1ccc(N(C(=O)C(C)Oc2ccccc2)C2C=CS(=O)(=O)C2)cc1` (configuration not stated) was tested, and the inhibition was -4%.
In the case of `COc1ccc(CCNC(=S)NCCCn2ccnc2)cc1`, the inhibition is reported as 8.73%.
`Cc1ccc(C2SCC(=O)N2c2ccc(C)cc2)cc1` (configuration not stated) was tested, and the inhibition was 7.57%.
Molecule `Cc1ccc(S(=O)(=O)N(CCC(=O)NCC2CCCO2)Cc2c(Cl)cccc2Cl)cc1` (configuration not stated) has an inhibition of -0.49%.
In the case of `CSc1ccc(CN2CCN(S(=O)(=O)c3ccc([N+](=O)[O-])cc3)CC2)cc1`, the inhibition is reported as 53.2% (active).
In the case of `CC(C)(C)c1ccc(OCCCCNCCO)cc1`, the inhibition is reported as -8.77%.
In the case of `O=C(OCCN1CCOCC1)c1c(Cl)nc2sccn12`, the inhibition is reported as 68.3% (active).
For `Cn1c(-c2ccc(F)cc2)cnc1NCc1cccnc1`, the inhibition was 72.7% (active).
Molecule `O=C(CN1CCSCC1)N/N=C/c1ccc(Cl)cc1` has an inhibition of 17.4%.
Molecule `COc1cccc(N2C(=O)CC(N3CCN(C)CC3)C2=O)c1` (configuration not stated) has an inhibition of 5.95%.
For `c1ccc(-n2cc(CN3CCOCC3)c(-c3ccc4c(c3)OCCO4)n2)cc1`, the inhibition was 61.7% (active).
In the case of `Cc1nnc2n1NC(c1ccc(F)cc1)C(C(=O)Nc1ccccc1C(F)(F)F)S2` (configuration not stated), the inhibition is reported as -7.82%.
In the case of `CC(C)CC(=O)N1CCc2ccccc21`, the inhibition is reported as 5.19%.
`O=c1c2ccccc2nc(-c2ccc(Cl)cc2)n1CCCCOc1ccccc1F` was tested, and the inhibition was -6.63%.
Molecule `COc1ccc(CN(C)CC(=O)N2CCc3ccccc32)cc1OC` has an inhibition of 0.1%.
`Cc1nnc(N2CCC(Cc3ccccc3)CC2)c2ccccc12` was tested, and the inhibition was 66.8% (active).
For `COc1cccc(/C=C(\C#N)c2nc3ccc(C)cc3[nH]2)c1OC`, the inhibition was 7.46%.
`CN(C)c1cccc(Nc2ccc(-c3cccc(C=O)c3)cn2)c1` was tested, and the inhibition was 50.8% (active).
Work on `COC(=O)c1sc(NC(=O)c2ccncc2)c(C#N)c1C` yielded an inhibition of 22.1%.
Molecule `Cc1ccc(S(=O)(=O)N/N=C/c2cccnc2)cc1[N+](=O)[O-]` has an inhibition of -30.1%.
Work on `COc1ccccc1CNC(=O)c1ccccc1Br` yielded an inhibition of 7.79%.
Molecule `COc1ccc(OCCCC(=O)Nc2ccccc2)cc1` has an inhibition of 14.3%.
`COc1ccccc1N(C(C)=O)C1C=CS(=O)(=O)C1` (configuration not stated) showed an inhibition of 1.71%.
Work on `COC(=O)C1=C(O)/C(=C\c2ccccc2C(F)(F)F)N=C1C` yielded an inhibition of 1.73%.
In the case of `CCOc1cc(CN2CCC(C(=O)NCCc3ccccc3)CC2)ccc1O`, the inhibition is reported as -1.67%.
With `c1cc2c(cc1CNc1nc(Nc3ccc(N4CCOCC4)cc3)c3ncn(C4CCCCC4)c3n1)OCO2` the inhibition was 53.1% (active).
`CCC(C)NCCOCCOc1ccc(Br)cc1C` (configuration not stated) showed an inhibition of 28.4%.
With `COc1cccc(C(=O)N2CCN(C(=O)c3cccc(OC)c3)CC2)c1` the inhibition was -5.18%.
With `O=C1N[C@H](Cc2ccccc2)C(=O)N2CCN(C(=O)Oc3ccccc3)C[C@H]12` the inhibition was -5.43%.
With `Cc1cc([N+](=O)[O-])cc2c1NC(C(=O)O)C1CC=CC21` (configuration not stated) the inhibition was 24.6%.
With `O=C(Nc1ccc2c(c1)OCO2)C(c1ccccc1)N(Cc1ccccc1)Cc1ccccc1` (configuration not stated) the inhibition was 75.7% (active).
Molecule `CN1CCN(c2cc(NCCCC(=O)O)c3c4c(onc24)-c2ccccc2C3=O)CC1` has an inhibition of 10.3%.
In the case of `CN(C)c1cc(NCCN2CCC3(CC2)OCCO3)c2c3c(onc13)-c1ccccc1C2=O`, the inhibition is reported as 50.7% (active).
In the case of `COCCCn1c(SCC(=O)NC2CCCCC2)nnc1-c1ccccc1`, the inhibition is reported as 8.3%.
`Cc1cccc(NC(=O)CNCCN2CCCCC2)c1C` was tested, and the inhibition was 62.5% (active).
For `COc1ccc(NC(=O)c2cc3n(n2)C(C(F)(F)F)CC(c2ccc(OC)c(OC)c2)N3)cc1OC` (configuration not stated), the inhibition was 63.8% (active).
In the case of `O=C(c1ccc2c(c1)OCO2)N1CCCCC1c1nc2ccccc2[nH]1` (configuration not stated), the inhibition is reported as 10.6%.
In the case of `COc1ccc(C(=O)Oc2ccc3c(c2)C(C)=CC(C)(C)N3C(=O)c2ccc(OC)cc2)cc1`, the inhibition is reported as 8.97%.
`CCOc1ccc(OCCN2CCNCC2)cc1` gave an inhibition of 12.2%.
With `CN1CCN(S(=O)(=O)c2ccc(F)c(Cl)c2)CC1` the inhibition was 19.5%.
In the case of `COc1ccc(S(=O)(=O)N2CCN(CCNC(=O)c3ccc(-c4ccccc4)cc3)CC2)cc1`, the inhibition is reported as 8.93%.
Work on `COc1cc(/C=N/NC(=O)c2cccnc2)ccc1Oc1ccc([N+](=O)[O-])cc1[N+](=O)[O-]` yielded an inhibition of 12.4%.
For `COc1cc(OC)c(OC)cc1CN1CCN(Cc2ccc3c(c2)OCO3)CC1`, the inhibition was 49.8%.
For `Clc1ccc(CN2CCc3nnc(C4CCCO4)n3CC2)cc1` (configuration not stated), the inhibition was 9.36%.
In the case of `CN1CCN(CCC(=O)N/N=C/c2ccsc2)CC1`, the inhibition is reported as 53.5% (active).
Molecule `COc1cc(C(=O)N/C(=C/c2ccc3c(c2)OCO3)C(=O)NCC(=O)O)cc(OC)c1OC` has an inhibition of -4.22%.
In the case of `COc1cc(CN2CCN(Cc3ccccc3Cl)CC2)cc(OC)c1OC`, the inhibition is reported as 74.9% (active).
For `CCn1cc(C(=O)N[C@H](C)Cn2nnc3ccccc32)c(=O)c2ccc(C)nc21`, the inhibition was 0.5%.
`O=S(=O)(c1cc(Br)ccc1Br)N1CCN(CCO)CC1` was tested, and the inhibition was 7.82%.
`COc1cccc(C(=O)N2CCN(Cc3cc(OC)c(OC)cc3OC)CC2)c1` was tested, and the inhibition was 63.4% (active).
With `COc1ccc(C(=O)N/C(=C\c2cccc([N+](=O)[O-])c2)C(=O)NC(CC(C)C)C(=O)O)cc1` (configuration not stated) the inhibition was -8.1%.
For `O=S(=O)(c1ccc2ccccc2c1)N1CCN(CC2CC3C=CC2C3)CC1` (configuration not stated), the inhibition was -6.53%.
In the case of `O=C1OC(c2ccc(F)cc2)=N/C1=C/c1ccc([N+](=O)[O-])cc1`, the inhibition is reported as 5.42%.
For `CC1=C(C(=O)OC2CCCC2)C(c2ccc(C)o2)C2=C(CCCC2=O)N1` (configuration not stated), the inhibition was 2.33%.
Molecule `COc1ccc2c(c1)OC(C)CN(C(=O)C1CCCCCN1C)C2` (configuration not stated) has an inhibition of 1.95%.
Molecule `C=CCNC(=O)C(=O)Nc1ccccc1CC` has an inhibition of 19.9%.
`COc1cc(CN2CCOCC2)cc(OC)c1OC` showed an inhibition of 5.88%.
For `COc1cc2nc(-c3cccc(C(C)=O)c3)nc(Nc3ccc(N4CCOCC4)cc3)c2cc1OC`, the inhibition was 1.79%.
Work on `COc1ccccc1C(=O)N/N=C/c1ccc(O)cc1O` yielded an inhibition of 23.2%.
`O=C(COC(=O)c1ccco1)Nc1ccc(Cl)c(Cl)c1` was tested, and the inhibition was -6.47%.
